{
  "source": "the supplement of paper PMC11417369",
  "note": "Over roughly 25,000 sequences, “ln(normalized median fluorescence intensity)” has its median near 9.3; the highest 2% begin near 10. The sample holds the highest values, similar sequences and a random draw of the others, so the mix is not that of the screen.",
  "data": [
    {"system": "PF3D7_0420300 AP2 domain 1 (GST-tagged)", "test": "gcPBM binding intensity (ln(normalized median fluorescence intensity)); higher = stronger DNA binding", "procedure,_shortened": "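After 1 h on an Agilent 4 × 180k array of primer-extended double-stranded 36-bp intergenic genomic probes and negative controls, bound GST-tagged P. falciparum DNA-binding domains were detected with Alexa488 anti-GST antibody and scanned at 488 nm. The domains had been expressed in E. coli, and binding took place in 1× PBS with 1% milk, 0.2 mg/ml BSA, 0.5% salmon testes DNA and 0.03% Triton X-100. Binding intensity is the highest Masliner-normalised natural-log median intensity across replicate spots of either probe orientation.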", "values": [
      {"sequence": "ATATATAACTTTTCTTAACACACAAAAAACAAAAAT [CACACA_site8748]", "gcPBM binding intensity (ln)": 9.56},
      {"sequence": "AACAAATACGAACACACACACACACTAAAAAAAAAA [CACACA_site6386]", "gcPBM binding intensity (ln)": 10.2},
      {"sequence": "GCTTAATACAGAATAACACACAAAATAAATAAATAA [CACACA_site4041]", "gcPBM binding intensity (ln)": 9.56},
      {"sequence": "AATATAATATAATATAGTACGTAAAAATATTATACA [XGTACX_site2170]", "gcPBM binding intensity (ln)": 9.47},
      {"sequence": "TATATACAAAAAATATGTACATATATATATATATAT [XGTACX_site3497]", "gcPBM binding intensity (ln)": 9.21},
      {"sequence": "AAAAAAAAGAAACACACACACATACACATAAATATA [CACACA_site3807]", "gcPBM binding intensity (ln)": 10.1},
      {"sequence": "AAACAAAAAATATATACACACTAAACATAAAAAAAA [CACACA_site4185]", "gcPBM binding intensity (ln)": 9.83},
      {"sequence": "TGGTAATACCCATACACACACACATACACATATATA [CACACA_site8877]", "gcPBM binding intensity (ln)": 10.1},
      {"sequence": "CATACATACAGACACACACACATATTTATATTTATA [CACACA_site6172]", "gcPBM binding intensity (ln)": 9.94},
      {"sequence": "CAACATTTGAAACACACACACATACAAACAAACAAA [CACACA_site3306]", "gcPBM binding intensity (ln)": 10.2},
      {"sequence": "CATGCAATATTAAACACACACTCATATAGCACAATA [CACACA_site6182]", "gcPBM binding intensity (ln)": 9.73},
      {"sequence": "AAGATAATTACGCACACACACACACGCCCACAACTA [CACACA_site7255]", "gcPBM binding intensity (ln)": 10.2},
      {"sequence": "AATTCATTATATATACGTACATATTTCTGTATAAAA [XGTACX_site6371]", "gcPBM binding intensity (ln)": 9.24},
      {"sequence": "TATATATATAAATACACACACACACCCCAAAGCGTA [CACACA_site4211]", "gcPBM binding intensity (ln)": 10.1},
      {"sequence": "TACTTACCAAAATACACACACACACTAGATATATAA [CACACA_site5096]", "gcPBM binding intensity (ln)": 10.3},
      {"sequence": "AATACTCAAAAGAATCGTACAAACAACACTCCCACG [XGTACX_site7564]", "gcPBM binding intensity (ln)": 9.4},
      {"sequence": "AAGAATATTTTTTTCTGTACATATAATTTATATACG [XGTACX_site5801]", "gcPBM binding intensity (ln)": 9.13},
      {"sequence": "CCATAAAAAGGATACACACACACACGCACATATATA [CACACA_site6550]", "gcPBM binding intensity (ln)": 10.2},
      {"sequence": "TAATGATTATATGACTGTACATTTGTAGGTATAATT [XGTACX_site3373]", "gcPBM binding intensity (ln)": 9.18},
      {"sequence": "AATATAAGCAAATACACACACACATATAAATATGTA [CACACA_site7741]", "gcPBM binding intensity (ln)": 10.2},
      {"sequence": "GTACCTATTTCATACACACACACACCCAAACAAACA [CACACA_site976]", "gcPBM binding intensity (ln)": 10.3},
      {"sequence": "AAAAAAATAACAAAAGTGCATTTTTATGAGTTATCT", "gcPBM binding intensity (ln)": 9.2},
      {"sequence": "ATTTATTAAAAGAAATGTACAGAAAATGTTTGGAAT [XGTACX_site7187]", "gcPBM binding intensity (ln)": 9.26},
      {"sequence": "TTTGTCATTTTATTATGTACTCAGCATATAGGGGGG [XGTACX_site505]", "gcPBM binding intensity (ln)": 10.5},
      {"sequence": "TATTTATATTTATATACACACATATATACCTATATA [CACACA_site7820]", "gcPBM binding intensity (ln)": 9.48},
      {"sequence": "ATTAAACATAAATATGCACACATATACATATATTCA [CACACA_site8850]", "gcPBM binding intensity (ln)": 9.4},
      {"sequence": "TGTTACATAAAATGCACACTTTCAAATATGCTAATA [CACACA_site2925]", "gcPBM binding intensity (ln)": 9.05},
      {"sequence": "AAGAAAAACTAAAGAGTTCTGTTCATATCTCTTTGG [TGCATGCA_negctrl_site549]", "gcPBM binding intensity (ln)": 8.99},
      {"sequence": "TATTTTTAATAAAAACGTACGGAATACAAAAAAAAT [XGTACX_site3477]", "gcPBM binding intensity (ln)": 9.4},
      {"sequence": "TGTAAGAAATTGAGCGCACACATACATCTGTGGGAT [CACACA_site4945]", "gcPBM binding intensity (ln)": 9.55},
      {"sequence": "TAATAAATAAATGACACACACACACGCAAAAAAAAA [CACACA_site7275]", "gcPBM binding intensity (ln)": 10.1},
      {"sequence": "TAGATACAGAAACACACACACACATACATATATACA [CACACA_site3437]", "gcPBM binding intensity (ln)": 10.2},
      {"sequence": "TTTATTAAGAAACACACACACACACCCAAAATAAAA [CACACA_site242]", "gcPBM binding intensity (ln)": 10},
      {"sequence": "TATATACACAAACACACACACACATACACCCACATA [CACACA_site8504]", "gcPBM binding intensity (ln)": 10.3},
      {"sequence": "TCTTTTAAATAACAACATAAATAAATAAATAAATAA [GTGCAC_negctrl_site319]", "gcPBM binding intensity (ln)": 9.01},
      {"sequence": "TAATAAAAATAAAATTGTACTAATAACATTTCATTA [XGTACX_site3703]", "gcPBM binding intensity (ln)": 8.94},
      {"sequence": "ATATATATATAATAAGTGCAAAAAAAAGAAAAAAAT", "gcPBM binding intensity (ln)": 9.74},
      {"sequence": "TAAACATACCTATACACACACACACGCACACGCACA [CACACA_site6372]", "gcPBM binding intensity (ln)": 10.3},
      {"sequence": "CGCATACACAGACACACACACACATATAAATATGTA [CACACA_site6444]", "gcPBM binding intensity (ln)": 9.92},
      {"sequence": "AAAAAAAAAAAACACACACACACACCCATACATACA [CACACA_site707]", "gcPBM binding intensity (ln)": 10.2},
      {"sequence": "ATATATATATATCACGCACACACGAATTTTAAATAT [CACACA_site3131]", "gcPBM binding intensity (ln)": 9.65},
      {"sequence": "AGTATAAAAATAAGCACACACACAAATATATATTTA [CACACA_site923]", "gcPBM binding intensity (ln)": 10.2},
      {"sequence": "AATAATGAATACACATGTACAAAAATTTTTCTTACT [XGTACX_site1962]", "gcPBM binding intensity (ln)": 9.41},
      {"sequence": "AAGTGCATATTATTCACACATAATAATTGTATACCT [CACACA_site5965]", "gcPBM binding intensity (ln)": 9.34}
    ]}
  ]
}
